Measured values from PubChem BioAssay (NCI).
This is part of a sample that, as a whole, favours compounds with a hit. Of some 83,000 tested, about 20% had one in any assay.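 Growth was measured after 48 h exposure to one concentration of compound in 96-well plates. Values under 10 count as active.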 Unmarked numbers belong to inactive results. Active and inactive are the calls of the source.

What was measured:
Assay in all cases: NCI-60 one-dose screen, 48 h (100 = growth as untreated, 0 = no growth, -100 = all killed)
Conditions in all cases: 10 µM
SR leukemia = test system: SR leukemia
RPMI-8226 leukemia = test system: RPMI-8226 leukemia
OVCAR-8 ovarian = test system: OVCAR-8 ovarian
OVCAR-5 ovarian = test system: OVCAR-5 ovarian
SK-OV-3 ovarian = test system: SK-OV-3 ovarian
IGROV1 ovarian = test system: IGROV1 ovarian
OVCAR-3 ovarian = test system: OVCAR-3 ovarian
HS 578T breast = test system: HS 578T breast
NCI/ADR-RES ovarian = test system: NCI/ADR-RES ovarian
OVCAR-4 ovarian = test system: OVCAR-4 ovarian

Structure (SMILES)	growth (SR leukemia)	growth (RPMI-8226 leukemia)	growth (OVCAR-8 ovarian)	growth (OVCAR-5 ovarian)	growth (SK-OV-3 ovarian) [%]	growth (IGROV1 ovarian)	growth (OVCAR-3 ovarian)	growth (HS 578T breast)	growth (NCI/ADR-RES ovarian)	growth (OVCAR-4 ovarian)
CCOC(=O)C1C(C(=O)OCC)C2C(=O)C3C(C(=O)OCC)C(C(=O)OCC)C3C(=O)C12 (configuration not stated)	117%	101%	104%	108%	109	118%	114%	108%	56%	–
CCN(CC)CCCC(Nc1c2ccc(Cl)cc2nc2ccc(OC)cc12)c1ccc(F)cc1 (configuration not stated)	-13.9% (active)	-33.3% (active)	15.2%	61.7%	–	41.5%	108%	84%	28.9%	12.6%
COc1ccc2nc3cc(Cl)ccc3c(NCCCNCCO)c2c1	-8.29% (active)	-12.1% (active)	-23.2% (active)	-9.73% (active)	–	2.85% (active)	–	6.23% (active)	62.4%	-35.9% (active)
CC(=O)Nc1ccc(S(=O)(=O)N/N=C(\C)c2ccc(C)cc2C)cc1	113%	104%	98.5%	98.4%	98.5	–	111%	134%	112%	102%
COc1cc(NC(=O)C2=C(N3CCOCC3)/C(=C/c3ccc(Cl)cc3)CC2)cc(OC)c1OC	35.1%	33.2%	72.7%	103%	114	–	85.9%	95.2%	72.5%	83.2%
CSc1ccc(-c2cc(-c3ccc(NC(=O)CCCN4CCCC4)cc3)nc(-c3ccc(NC(=O)CCCN4CCCC4)cc3)c2)cc1	32.2%	73.2%	76.4%	72.3%	75.2	–	63.4%	55%	95.5%	67.3%
O[C@@H]1CO[C@H]2[C@@H]1OC[C@@H]2O	112%	112%	102%	92.6%	115	–	120%	–	104%	121%
Cc1cc(=O)n2nnc3cc(C(F)(F)F)ccc3n12	104%	107%	111%	121%	–	–	114%	117%	110%	116%
Oc1ccc(-c2[nH]c3ccccc3c2-c2nc3ccccc3o2)cc1	14.8%	86.6%	91.9%	80.6%	72.9	52.6%	74.1%	81.4%	32.5%	–
CC(C)(C)c1ccc(S(=O)(=O)Oc2ccc(NC(=O)C3CCCCC3)cc2)cc1	42.6%	13.6%	51%	85.1%	–	76.3%	40.7%	81.4%	29.8%	47.5%
C#CC(C)(O)[C@@H]1C[C@H](CC(=O)O)C1(C)C (some centres not stated)	88.9%	109%	112%	102%	116	–	119%	105%	111%	117%
Nc1nc(Cn2c(-c3nonc3N)nc3ccccc32)nc(N2CCCCC2)n1	58.9%	68%	93.2%	109%	79.1	–	95.6%	97.2%	83.3%	107%
O=C(Nc1ccc(OCc2nnc(-c3ccc(Cl)cc3)o2)c(F)c1)Nc1ccc(Cl)c(C(F)(F)F)c1	-15.4% (active)	-22.2% (active)	11.6%	26.6%	35.2	–	0.829% (active)	14.5%	7.99% (active)	17.2%
COc1ccc(-c2nc(-c3nc4ccc(C)cc4[nH]3)cc3c2[nH]c2ccccc23)cc1	10.2%	16.2%	21.4%	83.9%	107	–	45.1%	66.9%	19.4%	45.1%
Cc1cc(=O)n2nnc3cc(Cl)c(Cl)cc3n12	70.5%	97.4%	106%	107%	85.2	–	77.8%	122%	101%	92.1%
